# Reference: the OligoGym collection
# Target: MAPK4
# Assay: pooled miR-30 sensor sort-seq; sequence = guide strand
# Conditions: shRNA
row,Sequence,sensor-assay potency score (higher = more potent)
1,TAATGCTGATCAACGATCCTTG,0.275
2,TTGCTGATTAGATTTAAGGTGC,-0.432
3,TACCACTTTGTTACCAACCCTT,-0.102
4,TCTCCTAACACATTTGCTCTAT,-0.331
5,TTAGTAGTTATAACAATTCCTC,-0.514
6,TTGTAGTCGCAGGAGCGCCCGT,-1.23
7,TTCTTCACAGCGACCTTCCGGC,0.22

# Target: MAPKAPK2
# Assay: as above
# Conditions: shRNA
row,Sequence,sensor-assay potency score (higher = more potent)
1,TTTATCTTGATCTGCTCGTAGT,-0.523
2,TTGAAGATCTGCAAAACTTTGC,0.0666
3,TTGTAGTCATCGATGATGGCGT,-0.252
4,TTGATCTGCAGGCCGGACTTGA,-0.944
5,TTGATTGCATGATCCAAGGGTG,-0.156
6,TCGTACACATCCACGATCCGTA,0.149
7,TTTTTTATCTTGATCTGCTCGT,0.773
8,TTTTTATCTTGATCTGCTCGTA,0.0929
9,TCCTCTGATACTTCTGACCATT,-1.62
10,TTCTCTTTCTGTGAATGCCTGG,-0.0857
11,TTTTATCTTGATCTGCTCGTAG,0.563
12,TTTGTTGATTGCATGATCCAAG,-0.653
